Source: PubChem BioAssay (NCI)
This is part of a sample that, as a whole, favours compounds with a hit. Of some 83,000 tested, about 20% had one in any assay.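 Single-dose data. Exposure time 48 hours. Values below 10 considered active.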 Unmarked numbers belong to inactive results. Activity calls are given as the source filed them.

test system: SK-MEL-5 melanoma; assay: NCI-60 one-dose screen, 48 h (100 = growth as untreated, 0 = no growth, -100 = all killed); conditions: 10 µM unless noted
Protocol: Growth inhibition of the SK-MEL-5 human tumor cell line is measured as a screen for anti-cancer activity. Cells are grown in 96 well plates and exposed to the test compound for 48 hours. Compounds are tested at a single concentration, which is 10^-5 M for most compounds. The reported endpoint is percent growth (GI% or GIPRCNT), where numbers from 0 - 100% represent growth inhibition, and numbers from -100% - 0 represent cell death. For example, a value of 40 represents 60% growth inhibition. A value of 0 means no net growth occurred over the course of the experiment. A value of -40 indicates 40% of cells at the beginning of the experiment died by the end of the experiment. A value of -100 means all cells are dead at the end of the experiment.
NCI-60 Human Tumor Cell Lines Screen was performed using the standard one-dose NCI protocol, which is described in more detail at https://dtp.cancer.gov/discovery_development/nci-60/default.htm.
Compounds with GIPRCNT values below 10 were considered active. Activity score was based on GIPRCNT using the following formula: […]
Score is 0 for GIPRCNT values of 100 or above, 50 for GIPRCNT values of 0, and 100 for GIPRCNT values of -100.

Row | Compound | growth
1 | COc1ccccc1/C=C/C=N/NC1=NC2C(S1)N(C)C(=O)N2C (stereo not given) | 33.8%
2 | N=C1CC(=O)NN1C(=O)CSc1nc2sc3c(c2c(=O)n1-c1ccc(Cl)cc1)CCCC3 | 103%
3 | O=C(CSc1nc2sc3c(c2c(=O)n1-c1ccc(Cl)cc1)CCCC3)NNC(=O)Nc1cccc(C(F)(F)F)c1 | 35.4%
4 | CCOC(=O)c1c(Nc2ccccc2)nn2c(N)c(C#N)c(-c3ccc(Cl)cc3)nc12 | 94.8%
5 | COc1ccc(C(=O)/C=C/c2ccc(Oc3nc(NCCO)nc(N4CCOCC4)n3)c(OC)c2)cc1 | 95.2%
6 | O=C1Nc2ccc(Cl)cc2/C1=C/c1ccc(OCC(=O)c2ccc(Br)cc2)cc1 | 96.9%
7 | C[C@@H](Nc1c(C#N)cnc2ccc(-c3cnc(N)nc3)cc12)c1ccccc1 | -74.2% (active)
8 | CN(C)c1ccc(/C=c2\sc3nc4ccccc4n3c2=O)cc1 | 101%
9 | Nc1c(C(=O)Nc2ccc(Cl)cc2)sc2nc(-c3cnccn3)cc(-c3cccs3)c12 | 76.5%
10 | CCCC(=O)NC(c1cccnc1)c1cc(C)c2cccnc2c1O (stereo not given) | 48.7%
11 | O=c1[nH]c2ccccc2cc1CSc1ccccc1Nc1nccc(-c2ccc(C(F)(F)F)cc2)n1 | 96.2%
12 | N#Cc1c(-c2ccc(Cl)cc2)nc(SCc2ccccc2)nc1N1CCNCC1 | 84.5%
13 | Cn1c(SCC(=O)Nc2ccc(-c3nc4ccc([N+](=O)[O-])cc4[nH]3)cc2)nc2ccccc2c1=O | 84.8%
14 | CN(C)c1ccc(/C=C2\Cc3c(F)ccc(Br)c3C2=O)cc1 | 96.4%
15 | CCCCN1C(=O)/C(=c2\sc3n(c2=O)C2C(NN=3)N(CC)C(=O)N2CC)c2cc(Cl)ccc21 (stereo not given) | 66%
16 | C/C(=N\NC(N)=O)c1c(O)sc(=O)[nH]c1=O | 101%
17 | COC(=O)c1ccc(NC(=S)N2CCc3ccc([N+](=O)[O-])cc3C2)cc1O | 100%
18 | O=C(c1ccc(Cl)cc1)C1[C@H](c2ccc(Cl)cc2)[C@@H](c2ccccc2)NC12C(=O)Nc1ccc(Br)cc12 (stereo not given in full) | 54.8%
19 | CC(C)(C)OC(=O)N1C(=O)c2c(c3c4ccccc4[nH]c3c3ccc4ccccc4c23)C1=O | 60.4%
20 | O=C1c2c(c3c4cc(Br)ccc4[nH]c3c3ccc4ccccc4c23)C(=O)N1CCO | 100%

Row | Compound | growth
21 | Cc1[nH]nc2ncc(C#Cc3cncc(C(=O)Nc4ccc(CN5CCN(C)CC5)c(C(F)(F)F)c4)c3)cc12 | 40.2%
22 | O=C1C2=C(C(=O)c3c(O)cccc31)C(c1ccco1)c1sc(=O)[nH]c1S2 (stereo not given) | -93.4% (active)
23 | Cc1ccc(C(=O)Nc2cccc(C(F)(F)F)c2)cc1Nc1nc(-c2cnccn2)nc2c1cnn2C | 57.6%
24 | N#Cc1c(-c2ccc(Cl)cc2)nc(SCc2ccc([N+](=O)[O-])cc2)nc1N1CCNCC1 | 43.6%
25 | CCOC(=O)c1c(Nc2ccccc2)nn2c(-c3ccco3)c(C#N)cnc12 | 91.3%
26 | CS(=O)(=O)c1ccc(-n2cc(/C=C/C(=O)c3ccc(NC(=O)CO[N+](=O)[O-])cc3)c(-c3ccc(Cl)cc3)n2)cc1 | 98.4%
27 | COc1ccc(-n2c(SCC(=O)Nc3ccc(-c4nc5ccccc5[nH]4)cc3)nc3ccccc3c2=O)cc1 | -7.57% (active)
28 | Clc1ccc2c(NCCCN3CCOCC3)c3oc4ccccc4c3nc2c1 | 79.7%
29 | C/C(=C(/c1ccc(Cl)cc1)c1ccc(OCCN)cc1)c1ccc(C)cc1 | 106%
30 | CCCC(=O)NC(c1ccc2c(c1)OC(F)(F)O2)c1cc(C)c2cccnc2c1O (stereo not given) | -31.2% (active)
31 | O=c1[nH]c2ccc(Cl)cc2cc1CSc1ccccc1Nc1nccc(-c2ccc(Cl)cc2)n1 | 95.1%
32 | CCN1C(=S)N(CC)C2C1N=C(SC)N2/N=C/C=C/c1ccccc1[N+](=O)[O-] (stereo not given) | 96.2%
33 | Cc1ccccc1NC(=O)/C=C/c1ccc(OCCOc2ccc3c(C)cc(=O)oc3c2)cc1 | 92.6%
34 | COc1ccc(C(=O)/C=C/c2ccc(OCc3ccc(C)cc3)c(OC)c2)cc1OC | 64.5%
35 | Clc1ccc2oc3c(NCCCN4CCOCC4)c4ccccc4nc3c2c1 | 44.2%
36 | COc1cc(/C=C/C(=O)c2cc(OC)c(OC)c(OC)c2)ccc1Oc1nc(NCCO)nc(N2CCOCC2)n1 | 3.03% (active)
37 | CC(=O)c1ccc(Nc2nc(SC(C)C)nc(-c3ccccc3)c2C#N)cc1 | 98.1%
38 | O=C(CCCN1C(=O)/C(=C/c2ccccc2F)SC1=S)N1CCOCC1 | 97.1%
39 | NS(=O)(=O)c1cccc(Nc2nc(SCC(=O)c3ccc([N+](=O)[O-])cc3)nc3ccccc23)c1 | 7.52% (active)
40 | N#Cc1nc(-c2ccccc2)oc1N1CC[C@@H](CO)C1 | 99.6%
